Laboratory results: the supplement of paper PMC12494721
Structures can show the parent of a compound that is named as a salt.

Key:
Conditions in all cases: incubation time: 27 h, anaerobic, 37 °C;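 for the amine columns active = adjusted P below 0.05 in both replicates with a change the same way and a mean fold change under 0.8 or over 1.25; inactive = the rest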
[1] = system: Clostridium sporogenes DSM 1664; experiment: growth (OD595) fold change vs plate DMSO controls (fold change (ratio)); higher = more growth
How it was run: (§1)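 Growth is expressed as the fold change relative to the median of the DMSO control wells on each plate. Cultures in mGAM were grown anaerobically in 96-well plates for 27 h at 37 °C, shaken, and read at 595 nm. Readings were blank-subtracted, corrected for compound background with 20 µM compound solutions in water, and converted to OD with a calibration factor of 5. Fold changes above 1.5 were set to NA, and each value is the mean of 2 biological replicates.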

Escherichia coli IAI1 [2] = experiment: as above
How it was run: as §1

[3] = system: Klebsiella aerogenes DSM 30053; experiment: as above
How it was run: as §1

[4] = system: Ruminococcus gnavus DSM 108212; experiment: as above
How it was run: as §1

[5] = system: Klebsiella aerogenes DSM 30053; experiment: fold change of Histamine concentration vs plate DMSO controls (fold change (ratio)); higher = more amine produced, active = hit call of the paper (significant change in both replicates, either direction)
How it was run: (§2)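 In 80 µL wells, cultures of four gut bacterial strains in mGAM started at OD 0.1 before a 1:1 dilution and grew anaerobically at 37 °C for 27 h. Compounds were added to 20 µM final, except sweeteners at 50 µM final. After extraction of whole cultures with cold acetonitrile/methanol plus 0.1% formic acid and centrifugation, amines were measured by LC–triple-quadrupole MS in dynamic MRM mode against external calibration curves, with within-batch drift correction. Values give fold change over DMSO controls on the same plate, averaged across 2 biological replicates.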

[6] = system: Clostridium sporogenes DSM 1664; experiment: fold change of Tryptamine concentration vs plate DMSO controls (fold change (ratio)); higher = more amine produced, active = hit call of the paper (significant change in both replicates, either direction)
How it was run: as §2

[7] = system: Ruminococcus gnavus DSM 108212; experiment: as above
How it was run: as §2

Escherichia coli IAI1 [8] = experiment: fold change of Putrescine concentration vs plate DMSO controls (fold change (ratio)); higher = more amine produced, active = hit call of the paper (significant change in both replicates, either direction)
How it was run: as §2

[9] = system: Klebsiella aerogenes DSM 30053; experiment: as above
How it was run: as §2

Escherichia coli IAI1 [10] = experiment: fold change of Cadaverine concentration vs plate DMSO controls (fold change (ratio)); higher = more amine produced, active = hit call of the paper (significant change in both replicates, either direction)
How it was run: as §2

[11] = system: Klebsiella aerogenes DSM 30053; experiment: as above
How it was run: as §2

[12] = system: Ruminococcus gnavus DSM 108212; experiment: fold change of 2-Phenylethylamine concentration vs plate DMSO controls (fold change (ratio)); higher = more amine produced, active = hit call of the paper (significant change in both replicates, either direction)
How it was run: as §2

SMILES	growth [1]	growth (Escherichia coli IAI1 [2])	growth [3]	growth [4]	fold change of Histamine concentration [5]	fold change of Tryptamine concentration [6]	fold change of Tryptamine concentration [7]	fold change of Putrescine concentration (Escherichia coli IAI1 [8])	fold change of Putrescine concentration [9]	fold change of Cadaverine concentration (Escherichia coli IAI1 [10])	fold change of Cadaverine concentration [11]	fold change of 2-Phenylethylamine concentration [12]
CN(C)C(=O)Nc1ccc(Cl)c(Cl)c1 (20 µM)	1.05	1.02	0.938	1.08	1.01 (inactive)	0.947 (inactive)	0.962 (inactive)	0.97 (inactive)	0.976 (inactive)	0.991 (inactive)	0.99 (inactive)	0.954 (inactive)
CC(=O)Oc1ccccc1C(=O)Nc1ncc([N+](=O)[O-])s1 [Nitazoxanide] (20 µM)	0.00234	0.925	0.915	0.11	0.982 (inactive)	0.0219 (active)	0.045 (active)	1.02 (inactive)	0.982 (inactive)	1.25 (inactive)	1.01 (inactive)	0.0405 (active)
CC(C)Cn1cnc2c(N)nc3ccccc3c21 [Imiquimod] (20 µM)	1.1	0.977	1.02	0.323	0.998 (inactive)	0.888 (inactive)	0.149 (active)	0.988 (inactive)	1.02 (inactive)	1.04 (inactive)	1 (inactive)	0.162 (active)
O=C(O)c1cc(/N=N/c2ccc(S(=O)(=O)Nc3ccccn3)cc2)ccc1O [Sulfasalazine] (20 µM)	0.986	1	1.05	0.978	0.971 (inactive)	1.01 (inactive)	1 (inactive)	0.913 (inactive)	0.995 (inactive)	1.01 (inactive)	1.01 (inactive)	0.954 (inactive)
O=C1c2ccccc2S(=O)(=O)N1CCCCN1CCN(c2ncccn2)CC1 [Ipsapirone] (20 µM)	1	0.977	0.973	0.939	0.94 (inactive)	1.04 (inactive)	0.997 (inactive)	0.992 (inactive)	0.997 (inactive)	1.02 (inactive)	1 (inactive)	1.01 (inactive)
C#Cc1cccc(Nc2ncnc3cc(OCCOC)c(OCCOC)cc23)c1 [Erlotinib] (20 µM)	0.903	0.969	1.01	0.842	1.05 (inactive)	1 (inactive)	1.02 (inactive)	0.987 (inactive)	1.04 (inactive)	1.02 (inactive)	1.01 (inactive)	1.05 (inactive)
CC(N)CCCC(C)(C)O (stereo not given) [Heptaminol hydrochloride] (20 µM)	1.01	1.1	0.998	1.12	0.999 (inactive)	0.988 (inactive)	1.01 (inactive)	1.05 (inactive)	1 (inactive)	1.04 (inactive)	0.994 (inactive)	1.05 (inactive)
CC(C)(C)C(=O)C(Oc1ccc(Cl)cc1)n1ccnc1 (stereo not given) [Climbazole] (20 µM)	1.22	1.05	1.07	0.922	0.96 (inactive)	1.04 (inactive)	0.979 (inactive)	1.04 (inactive)	1.02 (inactive)	0.968 (inactive)	1.01 (inactive)	1.03 (inactive)
CC(C)NCC(O)c1ccc2ccccc2c1 (stereo not given) [Pronethalol hydrochloride] (20 µM)	1.12	1.01	0.993	0.98	0.97 (inactive)	0.978 (inactive)	1.04 (inactive)	1.01 (inactive)	0.986 (inactive)	0.994 (inactive)	0.982 (inactive)	1.05 (inactive)
CN(C)CCc1c[nH]c2ccc(C[C@H]3COC(=O)N3)cc12 [Zolmitriptan] (20 µM)	1.04	1.06	1.01	0.975	1.01 (inactive)	1.04 (inactive)	1.04 (inactive)	1.01 (inactive)	1.01 (inactive)	1.01 (inactive)	0.993 (inactive)	1.06 (inactive)
CCOC(=O)Nc1ccc(NCc2ccc(F)cc2)nc1N [Flupirtine] (20 µM)	1.18	0.973	1.04	0.999	0.95 (inactive)	0.95 (inactive)	1.01 (inactive)	1.03 (inactive)	0.993 (inactive)	1.01 (inactive)	0.999 (inactive)	1.03 (inactive)
CCc1cccc(CC)c1NC(=O)CN(CC(=O)O)CC(=O)O [Etifenin] (20 µM)	1.08	1	1.08	1.1	0.925 (inactive)	1.02 (inactive)	0.951 (inactive)	0.998 (inactive)	1 (inactive)	0.987 (inactive)	1.02 (inactive)	0.924 (inactive)
CC(=O)Oc1cccc2c1C(=O)c1c(OC(C)=O)cc(C(=O)O)cc1C2=O [Diacerein] (20 µM)	0.926	0.994	0.96	0.904	0.952 (inactive)	1.02 (inactive)	0.905 (inactive)	1.08 (inactive)	0.956 (inactive)	1.02 (inactive)	1 (inactive)	0.916 (inactive)
CCN(CC)CCOC(=O)c1ccc(N)cc1 [Procaine hydrochloride] (20 µM)	0.834	1.24	1.08	1.23	0.974 (inactive)	1.04 (inactive)	1.04 (inactive)	1.16 (inactive)	1.03 (inactive)	0.979 (inactive)	1.01 (inactive)	0.992 (inactive)
CCc1oc2ccccc2c1C(=O)c1cc(Br)c(O)c(Br)c1 [Benzbromarone] (20 µM)	0.813	0.959	0.986	0.873	0.958 (inactive)	0.706 (active)	0.722 (active)	0.989 (inactive)	0.994 (inactive)	1.04 (inactive)	0.998 (inactive)	0.763 (active)
Cc1onc(-c2ccccc2Cl)c1C(=O)N[C@@H]1C(=O)N2[C@@H]1SC(C)(C)[C@@H]2C(=O)O [Cloxacillin sodium salt] (20 µM)	0	1.02	1.08	0.171	0.987 (inactive)	0.0211 (active)	0.0749 (active)	0.997 (inactive)	1.02 (inactive)	0.999 (inactive)	1.02 (inactive)	0.0503 (active)
NC(=O)NC1NC(=O)NC1=O (stereo not given) [Allantoin] (20 µM)	1.05	1.14	1	1.09	1.02 (inactive)	1.11 (inactive)	1.17 (inactive)	1.1 (inactive)	0.972 (inactive)	0.983 (inactive)	1.02 (inactive)	1.05 (inactive)
Cc1nc2ccccn2c(=O)c1CCN1CCC(C(=O)c2ccc(F)cc2)CC1 [Pirenperone] (20 µM)	0.963	1.01	1.01	1.05	1.06 (inactive)	0.996 (inactive)	0.997 (inactive)	0.995 (inactive)	1.01 (inactive)	1.03 (inactive)	0.983 (inactive)	0.969 (inactive)
CN(C)CCC(c1ccc(Br)cc1)c1ccccn1 (stereo not given) [Brompheniramine maleate] (20 µM)	0.959	1.17	1.07	1.17	0.891 (inactive)	1.2 (inactive)	1.1 (inactive)	0.981 (inactive)	0.943 (inactive)	1.2 (inactive)	1.03 (inactive)	1.14 (inactive)
CC(=O)/N=c1/sc(S(N)(=O)=O)nn1C [Methazolamide] (20 µM)	1.08	1.07	1.01	0.848	0.962 (inactive)	1.02 (inactive)	1.07 (inactive)	0.979 (inactive)	0.981 (inactive)	0.958 (inactive)	0.996 (inactive)	1.12 (inactive)
Clc1ccc(CCC(Cn2ccnc2)Sc2c(Cl)cccc2Cl)cc1 (stereo not given) [Butoconazole nitrate] (20 µM)	1.12	1.02	0.995	0.621	1.01 (inactive)	1.07 (inactive)	0.514 (active)	0.997 (inactive)	0.992 (inactive)	0.995 (inactive)	0.989 (inactive)	0.623 (active)
Cc1cccc(C)c1OCC(=O)N[C@@H](Cc1ccccc1)[C@@H](O)C[C@H](Cc1ccccc1)NC(=O)[C@H](C(C)C)N1CCCNC1=O [Lopinavir] (20 µM)	1.12	1.01	1.19	1.31	0.963 (inactive)	0.892 (inactive)	0.986 (inactive)	0.989 (inactive)	1.04 (inactive)	1.02 (inactive)	1.02 (inactive)	0.997 (inactive)
CC(C)NCC(O)COc1cccc2[nH]c3ccccc3c12 (stereo not given) [Carazolol] (20 µM)	0.738	1	0.956	1.12	1.06 (inactive)	0.732 (inactive)	1.07 (inactive)	0.922 (inactive)	0.966 (inactive)	0.889 (inactive)	0.992 (inactive)	1.14 (inactive)
Cc1nccn1CC1CCc2c(c3ccccc3n2C)C1=O (stereo not given) [Ondansetron hydrochloride] (20 µM)	0.937	0.997	0.989	1.08	1.01 (inactive)	1.03 (inactive)	1.01 (inactive)	1.05 (inactive)	0.978 (inactive)	1.01 (inactive)	0.995 (inactive)	1.01 (inactive)
Nc1ccc(C(=O)O)c(O)c1 [Aminosalicylic acid] (20 µM)	1.11	1.02	1.02	0.97	1.06 (inactive)	1 (inactive)	0.999 (inactive)	1.01 (inactive)	1.01 (inactive)	1.02 (inactive)	0.98 (inactive)	0.981 (inactive)
